# GRIN3A LBD mod: modulates the human NR3A ligand-binding domain; NR3A LBD differential scanning fluorimetry, Tm shift; 0% = protein alone, 100% = glycine-bound protein; Tm shift relative to glycine control, % at 25 µM; 2.5% of 340,000 active; AID 1259313;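 active means melting temperature shift of at least 10% of the positive control shift, at one fixed dose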
# ADAM10 inh: ADAM10 inhibition, QFRET primary screen; AID 720582; 0.62% of 370,000 active; recombinant ADAM10, EDANS/DABCYL FRET peptide cleavage, 3 h; O14672; inhibition, % at 7 µM;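 active means inhibition above a per-campaign cutoff equal to the mean of compounds falling between control-based bounds plus 3 SD, cut at about 20% in these data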;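 further: 0% = DMSO wells while the 100% control is not disclosed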
# Target sequence (O14672 214-748 limits assumed): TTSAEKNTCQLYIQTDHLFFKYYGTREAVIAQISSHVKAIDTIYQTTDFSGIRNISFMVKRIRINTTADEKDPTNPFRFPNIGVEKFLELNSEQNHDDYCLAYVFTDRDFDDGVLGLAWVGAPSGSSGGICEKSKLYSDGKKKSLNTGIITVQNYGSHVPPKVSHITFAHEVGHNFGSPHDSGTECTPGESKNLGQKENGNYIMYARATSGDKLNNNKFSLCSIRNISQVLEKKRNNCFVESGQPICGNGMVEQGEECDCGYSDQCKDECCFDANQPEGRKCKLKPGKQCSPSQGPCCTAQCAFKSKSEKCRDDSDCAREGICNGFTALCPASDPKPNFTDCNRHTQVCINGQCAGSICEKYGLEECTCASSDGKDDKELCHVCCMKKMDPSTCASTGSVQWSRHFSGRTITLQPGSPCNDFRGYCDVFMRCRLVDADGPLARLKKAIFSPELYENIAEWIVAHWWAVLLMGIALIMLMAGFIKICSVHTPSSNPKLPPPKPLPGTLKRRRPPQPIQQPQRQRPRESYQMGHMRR
# rCAG RNA binder: molecules binding r(CAG) RNA repeats; r(CAG) RNA repeat, TO-PRO-1 dye displacement fluorescence; inhibition, % at 3 µM; 1.3% of 370,000 active; AID 651821;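 active means inhibition above the plate cutoff, the mean of all test compounds on that plate plus 3 SD, cut at about 35% in these data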;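 further: 0% = DMSO alone and 100% = 100 µM mitoxantrone as full dye displacement; higher means more dye released from RNA so lower well fluorescence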
# ADAM17 inh: inhibitors of human ADAM17. recombinant ADAM17, EDANS/DABCYL FRET peptide cleavage. inhibition, % at 6.95 µM. 0.83% of 370,000 active. AID 720648;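 active means inhibition above the mean of compounds lying between control limits plus 3 SD, set per campaign, cut at about 8.5% in these data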;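 further: 0% = DMSO-only wells as the low control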
# KLK7 zymogen act: proKLK7 (human) activation, primary screen. purified proKLK7, EDANS-DABCYL substrate fluorescence; 100% is mature enzyme control, 0% vehicle. activation, % at 7 µM. 0.9% of 370,000 active;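 active means activation above the mean of all tested compounds plus 3 SD, computed per campaign excluding outliers beyond control limits, cut at about 13% in these data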
# AHR act: activates the human aryl hydrocarbon receptor. P35869. AHR-responsive luciferase reporter cells, luminescence. activation, % at 5 µM. 2.5% of 320,000 active; in the data active means activation above about 47%;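 further: 0% = vehicle wells and 100% = reference agonist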
# Numbers without * were called inactive; . = no result given. Hits are enriched below; roughly 7% of the tested compounds scored in any of these assays.
SMILES,GRIN3A LBD mod,ADAM10 inh,rCAG RNA binder,ADAM17 inh,KLK7 zymogen act,AHR act
O=C(COC(=O)c1ccccc1C(=O)c1ccccc1)Nc1ccc(SC(F)F)cc1,5,16,3,9.0*,-1,7
CCOC(=O)Nc1ccc2c(c1)[C@@]1(CC(=O)N(CC(C)C)C1c1ccccc1)C(=O)N2C (stereo not given in full),.,-7,0,-3,0,.
Cc1cc(N(C)Cc2ccccc2)nc(-c2ccccc2)n1,3,1,-6,0,0,6
CCn1nc(C)cc1C(=O)Sc1cccc(Cl)c1,4,-3,42*,-5,0,-1
CC(=O)c1ccc(NC(=O)NC2CCCCN(Cc3cccc(Cl)c3)C2=O)cc1 (stereo not given),.,11,5,7,0,.
COc1ccc(NS(=O)(=O)c2cc(NC(=O)/C=C/c3cccs3)ccc2N2CCOCC2)cc1,30*,10,14,2,-10,37
CC(C)(C)NC(=O)c1cc(-c2ccc3c(c2)OCO3)nc2ccccc12,0,-36,13,-11,0,70*
Cc1ccc(C(C(=O)NC(C)(C)C)N(CC2CCCO2)C(=O)c2csnn2)cc1 (stereo not given),-5,-2,33,-1,1,0
Cn1nc(C(F)(F)F)c2cc(C(=O)Nc3ccc(Cl)cc3)sc21,6,4,-1,4,0,64*
Cc1ccc(NC(=S)Nc2ccc(Cl)c(Cl)c2)c(OC(F)F)c1,15*,2,6,2,0,7
O=C(CC1Nc2ccccc2NC1=O)c1ccccc1 (stereo not given),.,.,.,.,.,78*
O=[N+]([O-])c1cccc(N/N=C/c2ccc(N3CCOCC3)cc2)c1,22*,11,19,8,0,-2
O=C1N/C(=N/Nc2ccccc2)S/C1=C\c1ccccc1,10*,6,34,4,-2,15
O=[N+]([O-])c1ccc2c(c1)-c1ccccc1C2=NO,0,1,9,1,0,.
Oc1oc(-c2ccccc2)nc1C=Nc1ccccc1,-32,2,2,0,0,5
C/C(=N\NC(=O)c1cccc2ccccc12)c1cccs1,-2,-7,-3,-1,0,7
COC(=O)Cc1ccc(NC(=O)c2ccc3c(c2)C(=O)N(Cc2ccco2)C3=O)cc1,0,-11,5,-5,-1,-4
O=S1(=O)c2ccccc2-c2c(nnn2CC2CCCCC2)CN1C1CC1,.,0,2,-1,0,.
O=C(Nc1cccc(NC(=O)c2cccc(F)c2)n1)c1cccc(F)c1,12*,10,0,2,0,4
COc1ccc(NC(=S)Nc2ccc(N)c([N+](=O)[O-])c2)cc1,12*,-12,3,0,0,62*
O=C(Nc1ccccc1)N1CCCC(c2nc(-c3cccs3)no2)C1 (stereo not given),-7,.,.,.,.,70*
Cc1ccc(CNC(=O)C2c3ccccc3C(=O)N3CCc4ccccc4C23)o1 (stereo not given),2,-1,1,-2,0,115*
Cc1ccc(S(=O)(=O)N2CCC[C@H]2C(=O)Nc2ccc(F)cc2C)cc1,3,-13,4,-1,0,23
CCCc1nc2oc3ccccc3c(=O)c2c(=O)n1-c1ccccc1,1,-4,-3,-1,1,100*
CCN(CC)C(=O)C1=C(C)N(Cc2ccc(F)cc2)C(=O)C(CC(=O)NCCCCc2ccccc2)C1 (stereo not given),.,-23,2,1,0,.
SMILES,GRIN3A LBD mod,ADAM10 inh,rCAG RNA binder,ADAM17 inh,KLK7 zymogen act,AHR act
CC(C)(C)c1ccc(S(=O)(=O)N2CCCC(C(=O)N3CCN(Cc4ccccc4)CC3)C2)cc1 (stereo not given),.,19,4,3,0,.
O=C1c2ccccc2C(=O)N1N(c1ccccc1)c1ccccc1,16*,-7,0,0,0,.
COC(=O)C1=C(C)N(Cc2ccccc2C(F)(F)F)C(=NCC2CC2)NC1c1cccc(F)c1 (stereo not given),.,2,4,0,1,.
C/C(=N\NC(=O)CC#N)C1COc2ccccc2O1 (stereo not given),-1,-1,2,-2,1,0
CCOC(=O)N1CCN(C(=O)C[C@H]2C[C@@]3(C(=O)OC)C(=C[C@H](COCc4ccccc4)O[C@@H]3C)N(Cc3ccc4c(c3)OCO4)C2=O)CC1,.,-6,2,-2,1,.
COc1ccccc1NCC(=O)N/N=C/c1c(O)ccc2ccccc12,16*,-17,25,1,-8,12
CCCn1c(=O)c(C(=O)N/N=C/c2ccc(F)cc2)c(O)c2ccccc21,19*,-7,-2,1,1,5
Fc1ccc(-c2nc(-c3cccs3)[nH]c2-c2ccc(F)cc2)cc1,19*,-178,4,-40,-2,0
CC(C)CC1(C)NC(=O)NC1=O (stereo not given),11*,3,2,-3,0,0
CCC(=O)NC(=S)Nc1ccc(-c2nc3ccc(C)cc3s2)cc1,5,-67,-1,-21,0,4
C/C(=N\NC(=O)c1cccc(S(=O)(=O)N2CCOCC2)c1)c1ccc(OCC(=O)N(C)C)cc1,3,3,4,-2,0,2
S=c1[nH]nc(-c2ccccc2)n1/N=C/c1ccc(-c2ccccc2Cl)o1,8,-5,17,-5,0,53*
N/C(=N\OC(=O)c1ccccc1)c1ccccn1,1,15,1,0,0,8
COc1cc(OC)cc(-c2sc3ccc(OC)cc3c2C#CC(C)(C)O)c1,-6,-65,14,-17,-4,15
O=C(CN1CCN(c2ccc(O)cc2)CC1)Nc1ccccc1C(=O)NCCc1ccccc1,-4,-9,11,-2,0,74*
O=C(NC1CC1)C1=C[C@@H](C2CC2)C[C@@H](OCCCCO)O1,1,5,-2,-2,0,2
CN(Cc1ccco1)C(=O)CN1C(=O)C2(OCCCO2)c2ccccc21,.,-8,3,1,1,.
O=C(C1=C(O)/C(=C/c2ccc(O)cc2)CCC1)C(F)(F)F,12*,2,10,2,-1,13
Cc1cc(C)cc(NC(=S)Nc2ccc3cn[nH]c3c2)c1,15*,-39,1,-10,0,6
COc1cc2c(cc1NC(=O)C1CCCO1)oc1ccccc12 (stereo not given),1,-9,0,0,1,15
CSc1ccccc1NC(=O)CSc1nnnn1-c1ccccc1SC,3,-5,-1,-4,0,6
CCCCC(=O)OCC(=O)N1N=C(c2c[nH]c3ccccc23)C(O)C1c1ccc(OC)cc1 (stereo not given),30*,-70,5,-20,-1,9
O=C(CNc1cccc2ccccc12)N/N=C/c1ccc[nH]1,-7,-139,8,-54,8,32
COc1cccc(Cn2c(C(C)n3c(-c4cnccn4)nc4ccccc43)nc3ccccc32)c1 (stereo not given),.,-21,2,-6,4,.
O=C(C(=O)N1CCC(CNS(=O)(=O)c2ccc(F)c(F)c2)CC1)c1cc2ccccc2o1,.,-1,4,-2,0,.
CCCCNC(=O)C[C@H]1C[C@@]2(C(=O)OC)C(=C[C@H](C3CCCC3)O[C@@H]2C)N(CCc2ccc(OC)c(OC)c2)C1=O,.,-5,3,1,0,.
